From PubChem BioAssay (Tox21)
Where “and” joins values, the source holds several entries; their conditions need not be identical. Equal entries are not always repeated. Records with an inconclusive call do not appear. Entries that show only a call come without a potency. A structure can be active in one record and inactive in another. Calls of active or inactive are those of the source. Unless noted, calls come from the whole dose curve; as a rule, active = well fitted curve in the direction sought with a large enough effect in the repeat runs; inconclusive = weak or mixed curves; inactive = no such curve, though single readings can be large; an effect the other way counts as inactive or inconclusive.

Assays:
[1] = qHTS assay to identify small molecule antagonists of the constitutive androstane receptor (CAR) signaling pathway - cell viability counter screen (AID 1224837); note: series mostly up to about 92 µM; nearly all actives have a fitted effect of over 45% in size
Outline: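 Read-out: CellTiter-Fluor fluorescence after 23 hr at 37 C/5% CO2. Cells: HepG2 double-stable for hCAR and CYP2B6-2.2kb. Compounds tested at 15 concentrations in the presence of CITCO, final concentration 50 nM.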

[2] = target: Nuclear receptor subfamily 1 group I member 3 (Homo sapiens) (UniProt Q14994); test: qHTS assay to identify small molecule antagonists of the constitutive androstane receptor (CAR) signaling pathway (AID 1224838);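 note: HepG2 cells stably expressing hCAR with CYP2B6 luciferase reporter stimulated by CITCO; nearly all actives have a fitted effect of over 40% in size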
Outline: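 Read-out: ONE-Glo luciferase luminescence after 30 min at room temperature. HepG2-CYP2B6-hCAR double-stable cells, compounds in 15-point titration plus 50 nM CITCO final, 24 h at 37 C/5% CO2.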

[3] = target: Nuclear receptor subfamily 1 group I member 3 (Homo sapiens) (UniProt Q14994); test: qHTS assay to identify small molecule agonists of the constitutive androstane receptor (CAR) signaling pathway (AID 1224839);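 note: HepG2 cells stably carrying human CAR and a CYP2B6 luciferase reporter; series mostly up to about 92 µM; nearly all actives have a fitted effect of over 15% in size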
Outline: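 Luminescence read-out (ONE-Glo, 30 min, room temperature) from double-stable HepG2-CYP2B6-hCAR cells exposed 24 h to 15-point compound series in presence of 0.75 uM PK11195 final.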

[4] = qHTS assay to identify small molecule antagonists of the estrogen related receptor signaling pathway with the pleiotropic PPARgamma coactivator (PGC) from Tox21 10K library - cell viability counter screen (AID 1224840; active = well fitted cell-killing curve with a large enough effect in the repeat runs, not every such curve was filed as active; note: nearly all actives have a fitted effect of over 40% in size)
Outline: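 Fluorescence read-out of CellTiter-Fluor viability reagent, added after cells had been exposed to compound in DMSO for 17.5 h at 37 C; 30 min development at 37 C/5% CO2. Cells: PGC/ERR line, 2,000/well.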

[5] = target: Thyrotropin receptor (Homo sapiens) (UniProt P16473); test: qHTS assay to identify small molecule agonists of the thyroid stimulating hormone receptor (TSHR) signaling pathway (AID 1224843; calls by dose curve; note: nearly all actives have a fitted effect of over 45% in size; note: potency is the fitted concentration of half-maximal effect)
Outline: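 Agonist-mode screen: TSHR HEK293 cells received test chemicals for half an hour at room temperature, then HTRF cAMP detection reagents for one hour prior to fluorescence measurement. Each chemical ran as a 15-concentration series, triplicated.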

[6] = qHTS assay to identify small molecule agonists of the hypoxia (HIF-1) signaling pathway - cell viability counter screen (AID 1224844; calls by dose curve; note: nearly all actives have a fitted effect of over 50% in size)
Outline: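 CellTiter-Glo luminescence read-out, 30 min RT, taken in the same wells as the beta-lactamase HRE reporter assay; HRE-bla ME-180 cells, 0.5% dialyzed FBS, 17 hr compound treatment at 37C, 5% CO2.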

[7] = qHTS assay to identify small molecule agonists of H2AX (AID 1224845; active = well fitted activation curve with a large enough effect in the signal ratio in the repeat runs, not every such curve was filed as active; the % refers to the signal ratio)
Outline: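 Wild-type CHO-K1 cells, plated overnight, exposed 3hr at 37C to 15 concentrations (0.76% DMSO final). Lysed, then HTRF anti-pH2AX (S139) cryptate and anti-H2AX-d2 antibodies, 24 hr room temperature; 665/620 nm emission read.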

[8] = qHTS assay to identify small molecule agonists of the hypoxia (HIF-1) signaling pathway (AID 1224846; active = well fitted activation curve with a large enough effect in the signal ratio in the repeat runs, not every such curve was filed as active; the % refers to the signal ratio)
Outline: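 Beta-lactamase FRET read-out (CCF4-AM substrate) from ME-180 cells carrying an HRE-driven bla reporter, after 17 hrs compound exposure at 37C/5% CO2. Cells were seeded at 2,000 per well in 0.5% dialyzed FBS medium and preincubated 5 hrs.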

[9] = qHTS assay to identify small molecule agonists of H2AX - cell viability counter screen (AID 1224847; calls by dose curve; note: top concentration of the series differs between compounds; nearly all actives have a fitted effect of over 30% in size)
Outline: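 CHO-K1 wt, 1000 cells/well, o/n 37C; cpds 15 conc, 3 h 37C, 0.76% DMSO; CellTiter-Glo, 30 min RT, luminescence.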

[10] = qHTS RealTime-Glo MT Cell Viability Assay in HepG2 cells - 24 hour (AID 1224867); note: nearly all actives have a fitted effect of over 50% in size
Outline: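 qHTS, HepG2, 600 cells/well, RealTime-Glo (NanoLuc + prosubstrate) added with cells; 5 h preincubation; DMSO compound addition; 37 C; luminescence at 0/8/16/24/32/40 h.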

[11] = qHTS RealTime-Glo MT Cell Viability Assay in HEK293 cells - 32 hour (AID 1224868); note: top concentration of the series differs between compounds; nearly all actives have a fitted effect of over 50% in size
Outline: (§1)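 Assay medium contained NanoLuc luciferase plus cell-permeant prosubstrate, added with HEK293 cells at 600 cells/well. After 5 h at 37 C/5% CO2 compounds were added; plates stayed at 37 C for 40 h with serial luminescence reads.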

[12] = A CellTox Green Cytotoxicity Assay to monitor cytotoxicity in HEK293 cells - 0 hour (AID 1224869); note: nearly all actives have a fitted effect of over 50% in size
Outline: (§2)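 Read-out: fluorescence of a cell-impermeant cyanine dye staining DNA of dead cells, proportional to cytotoxicity. HEK293, 600 cells/well with reagent, compound (23 nL DMSO) added after 5 h; reads at 0, 8, 16, 24, 32, 40 h.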

[13] = qHTS RealTime-Glo MT Cell Viability Assay in HepG2 cells - 40 hour (AID 1224870); note: nearly all actives have a fitted effect of over 50% in size
Outline: (§3)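 HepG2 cells (600/well) mixed with RealTime-Glo MT reagent, settled 5 h at 37 C/5% CO2 before compound addition. Nonlytic NanoLuc luminescence from viable-cell prosubstrate reduction read repeatedly during 40 h treatment at 37 C.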

[14] = A CellTox Green Cytotoxicity Assay to monitor cytotoxicity in HEK293 cells - 40 hour (AID 1224871); note: nearly all actives have a fitted effect of over 45% in size
Outline: as §2

[15] = qHTS RealTime-Glo MT Cell Viability Assay in HEK293 cells - 16 hour (AID 1224872)
Outline: as §1

[16] = qHTS RealTime-Glo MT Cell Viability Assay in HepG2 cells - 8 hour (AID 1224873); note: nearly all actives have a fitted effect of over 55% in size
Outline: as §3

[17] = A CellTox Green Cytotoxicity Assay to monitor cytotoxicity in HEK293 cells - 24 hour (AID 1224875); note: series mostly up to about 77 µM; nearly all actives have a fitted effect of over 45% in size
Outline: as §2

[18] = A CellTox Green Cytotoxicity Assay to monitor cytotoxicity in HepG2 cells - 16 hour (AID 1224876); note: nearly all actives have a fitted effect of over 45% in size
Outline: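 HepG2, 600 cells/well premixed w/ CellTox Green; 5 h settle, 37 C/5% CO2; pintool cpd add (DMSO); 37 C, 40 h; fluorescence read at 0, 8, 16, 24, 32, 40 h.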

[19] = qHTS RealTime-Glo MT Cell Viability Assay in HEK293 cells - 40 hour (AID 1224874); conditions: RealTime-Glo luminescence; max response: stronger effect = lower value; note: nearly all actives have a fitted effect of over 50% in size
Outline: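 Luminescence readout at each listed time point; HEK293, 600 cells/well, RealTime-Glo MT reagent added with cells; compounds pinned (23 nL in DMSO) after 5 h at 37 C; continuous culture at 37 C.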

Sequence of Thyrotropin receptor (Homo sapiens) (P16473 whole entry, looked up): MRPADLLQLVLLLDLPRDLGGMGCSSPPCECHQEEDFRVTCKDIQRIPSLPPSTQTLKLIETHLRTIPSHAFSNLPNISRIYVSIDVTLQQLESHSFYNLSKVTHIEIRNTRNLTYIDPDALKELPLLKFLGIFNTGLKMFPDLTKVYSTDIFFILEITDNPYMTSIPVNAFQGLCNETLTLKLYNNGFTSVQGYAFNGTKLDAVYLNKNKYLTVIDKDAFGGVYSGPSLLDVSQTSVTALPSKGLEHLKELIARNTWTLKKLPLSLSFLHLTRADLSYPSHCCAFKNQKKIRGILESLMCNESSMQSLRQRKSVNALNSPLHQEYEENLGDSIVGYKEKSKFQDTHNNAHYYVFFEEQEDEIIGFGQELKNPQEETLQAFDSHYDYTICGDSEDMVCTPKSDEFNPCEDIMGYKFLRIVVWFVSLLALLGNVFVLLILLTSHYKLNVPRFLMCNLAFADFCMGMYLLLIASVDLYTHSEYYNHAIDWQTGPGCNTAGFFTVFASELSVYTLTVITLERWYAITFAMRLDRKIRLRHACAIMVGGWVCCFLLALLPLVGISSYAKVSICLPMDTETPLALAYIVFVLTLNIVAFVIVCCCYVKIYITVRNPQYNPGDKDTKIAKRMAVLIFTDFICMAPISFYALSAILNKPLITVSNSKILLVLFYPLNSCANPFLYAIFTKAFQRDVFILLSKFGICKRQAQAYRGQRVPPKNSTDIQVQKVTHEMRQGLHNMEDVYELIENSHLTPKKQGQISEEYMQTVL
Sequence of Nuclear receptor subfamily 1 group I member 3 (Homo sapiens) (Q14994 whole entry, looked up): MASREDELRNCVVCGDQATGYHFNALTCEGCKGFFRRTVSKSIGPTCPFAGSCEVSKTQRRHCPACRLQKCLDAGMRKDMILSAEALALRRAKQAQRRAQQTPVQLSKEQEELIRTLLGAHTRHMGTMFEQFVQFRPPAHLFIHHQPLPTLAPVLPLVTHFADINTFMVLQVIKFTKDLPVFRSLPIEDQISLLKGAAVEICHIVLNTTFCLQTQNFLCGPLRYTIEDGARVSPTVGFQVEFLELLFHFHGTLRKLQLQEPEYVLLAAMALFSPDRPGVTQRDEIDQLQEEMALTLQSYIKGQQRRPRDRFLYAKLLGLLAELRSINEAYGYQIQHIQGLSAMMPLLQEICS

Row | SMILES | Potency [1] | Potency [2] | Potency [3] | Potency [4] | Potency [5] | Potency [6] | Potency [7] | outcome [8] | Potency [9] | outcome [10] | Potency [11] | outcome [12] | outcome [13] | Potency [14] | Potency [15] | outcome [16] | Potency [17] | Potency [18] | max response [19]
1 | O=C(O)CC(C(=O)O)C(CC(=O)O)C(=O)O (stereo not drawn) | inactive | inactive | inactive | inactive | 268 nM (active) and inactive | inactive | inactive | inactive | inactive | inactive | inactive | inactive | inactive | inactive | inactive | inactive | inactive | inactive | 
2 | CN(C)CCC(c1ccccc1)c1ccccn1 (stereo not drawn) | inactive | inactive | inactive | inactive | inactive | inactive | inactive |  | inactive |  | inactive | inactive | inactive | inactive | inactive | inactive | inactive | inactive | 7.85% (inactive) and 1.55% (inactive)
3 | CC(=O)OCC(=O)[C@@]12N=C(C)O[C@@H]1C[C@H]1[C@@H]3CCC4=CC(=O)C=C[C@]4(C)[C@H]3[C@@H](O)C[C@@]12C | inactive | inactive | inactive | inactive | inactive | inactive | inactive | inactive | inactive | inactive | inactive | inactive | inactive | inactive | inactive |  | inactive | inactive | -2.48% (inactive) and 0.51% (inactive)
4 | C#CCN(C)Cc1ccccc1 | inactive | inactive | inactive | inactive | inactive | inactive | inactive |  | inactive |  | inactive | inactive | inactive | inactive | inactive | inactive | inactive | inactive | -0.876% (inactive) and -0.317% (inactive)
5 | CCCCC(CC)CO (stereo not drawn) | inactive | inactive | inactive | inactive | inactive | inactive | inactive | inactive | inactive | inactive | inactive | inactive | inactive | inactive | inactive | inactive | inactive | inactive | 6.29% (inactive) and 2.53% (inactive)
6 | CC(C)c1ccc(S(=O)(=O)O)cc1 | inactive | inactive | inactive | inactive | inactive | inactive | inactive | inactive | inactive |  | inactive | inactive | inactive | inactive | inactive | inactive |  | inactive | -1.12% (inactive) and 9.2% (inactive)
7 | CC1CCC2CC1C2(C)C (stereo not drawn) | inactive | inactive | inactive | inactive | inactive | inactive | inactive | inactive | inactive |  | inactive | inactive | inactive | inactive | inactive | inactive | inactive | inactive | 
